Screening results: PubChem BioAssay, Sanford-Burnham Center for Chemical Genomics
Rows were chosen to be rich in hits. Some 2.5% of all compounds tested hit in one or more screens of this group.
CRFR2-BP ag – agonists of CRF-BP/CRF-R2 complex, primary screen, cell-based, HEK293, calcium dye fluorescence, uHTS; AID 588473, 2011; hit rate 0.46% among 350,000; calcium dye fluorescence (FLIPR); percent of saturating CRF peptide response; activation, % at 13.2 µM; CRF-binding protein / CRF receptor 2 complex (human);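 active means activation of at least 50%, plus an integration ratio under a set limit after plate pattern correction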;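 further: plate controls were neutral control wells without compound for no effect and CRF at EC100 for full effect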
SKN-1 block – suppressors of acrylamide-induced Pgst-4::GFP reporter in worms, primary screen, SKN-1 inhibitor project, whole organism, uHTS, GFP/RFP fluorescence ratio, strain VP596 | C. elegans VP596 Pgst-4::GFP/RFP ratio, 24 h | inhibition, % at 21.8 µM | hit rate 0.49% among 360,000 | AID 624304, 2012;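 active means interference check ratio from 0.5 to 1.5 plus GFP to RFP signal ratio inhibition reaching or exceeding a fixed threshold, cut at about 30% in these data, passing the limit was not always enough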
H9c2 TAG inh – inhibitors of triacylglycerol accumulation, primary screen, cell-based, uHTS, fluorescence, H9c2 | H9c2 cells, Nile Red lipid (TAG) fluorescence; cells loaded with 200 µM oleic acid | inhibition, % at 12.5 µM | hit rate 0.66% among 230,000 | AID 651582, 2012;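 active means pattern-corrected inhibition of lipid staining of at least 50% with the nuclear-stain viability signal not falling by more than 50%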;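 further: 0% = DMSO wells and 100% = triacsin C control wells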
CRFBP-R2 block – antagonists of CRF-BP/CRF-R2 complex, primary screen, cell-based, HEK293, calcium dye fluorescence, uHTS. CRF-induced calcium fluorescence. inhibition, % at 11.8 µM. hit rate 0.59% among 350,000. AID 588475, 2011;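 active means inhibition of the ligand-induced calcium signal above about 50% at the single tested concentration, limit read from the data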
hiPSC survival – enhancers of single-cell hiPSC survival, primary screen, ATPlite luminescence; 100% = ROCK inhibitor wells, 0% = DMSO; hit rate 0.044% among 360,000; survival enhancement, % at 20 µM; in the data active means survival enhancement above about 18%;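 further: cells exposed to compounds for 16 hours before the ATP read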
Cardio protect – cardioprotection against H2O2-induced cell death, primary screen, uHTS, H9c2 cells, ATPLite luminescence; H9c2 cardiomyocytes, H2O2 injury protection, 2 h; protection from H2O2 cell death, % at 20 µM; hit rate 0.63% among 360,000;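 active means compounds giving at least 50% protection of heart cells from peroxide-induced death in the single-dose screen, raw or plate-pattern-corrected value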;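 further: 0% = DMSO wells with peroxide and 100% = DMSO wells without peroxide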
* hit, by the source's call; · = not tested or not shown.

SMILES | CRFR2-BP ag | SKN-1 block | H9c2 TAG inh | CRFBP-R2 block | hiPSC survival | Cardio protect
CN1CCS/C1=C\C=C1/SC(=S)N(CC(=O)O)C1=O | 107* | -9 | -3 | -76 | -1 | -7
N#C/C(=N\Nc1ccc(Cl)cc1)C(=O)c1ccsc1 | 32 | 10 | -12 | 26 | 2 | -14
CCN(CC(=O)Nc1ccc(NC(C)=O)cc1)C(=O)C1CC1 | -2 | 2 | -4 | -1 | 0 | 1
COC(=O)c1ccccc1NC(=O)c1cnn2cccnc12 | 3 | -15 | -4 | -5 | 0 | 4
CN(C)c1ccc(/C=C2\Oc3ccc(C#Cc4cccc(N)c4)cc3C2=O)cc1 | 80* | 54 | 13 | -40 | -1 | -4
O=C(NN=C(c1ccccc1)c1ccccn1)c1ccccc1 | -3 | -6 | 31 | 1 | -1 | 37
CCOC(=O)[C@H](C)N1[C@H](C)[C@H](c2ccccc2)Oc2ccc(Cl)cc2S1(=O)=O | 0 | -12 | -8 | 0 | 2 | -24
COc1ccccc1C(=O)NNC(=O)c1csc(N2CCOCC2)n1 | 2 | 5 | 8 | 0 | 0 | 1
COc1cc2[nH]c3c(=O)n4c(nc3c2cc1OC)SCCC4 | 44 | 1 | 1 | 93* | -2 | 17
Cn1c(-c2c(N)n(CCc3ccccc3)c3nc4ccccc4nc23)nc2ccccc21 | 51* | 19 | · | -155 | -1 | -4
COC(=O)C1=C(C)NC(=O)NC1c1ccc(N2CCC(c3ccccc3)=N2)cc1 (stereo not drawn) | -1 | -5 | -16 | -20 | 1 | -2
C=CCn1cc(-c2cccc(Cl)c2)cc(C#N)c1=O | 1 | 40* | -3 | -8 | 3 | 12
Cc1ccc([C@H]2C(C(=O)O)=CC[C@@H](c3ccc(C)cc3)N2S(=O)(=O)c2ccccc2C)cc1 | -4 | -9 | -8 | 45 | 2 | 11
COc1ccnc(Oc2ccccc2)c1C(=O)N/C=N/OCc1ccc(F)cc1Cl | 4 | 4 | · | -15 | 3 | 69*
COc1ccccc1NC(=O)c1cc2c(CO)cnc(C)c2oc1=Nc1ccc(OC)c(OC)c1 | -13 | 4 | · | 41 | 1 | 21
Cc1cccc(C)c1-n1cccc1/C=C1/C(=N)N2C(=NC1=O)SN=C2S(C)(=O)=O | -1 | 9 | 7 | 59* | -1 | -12
CCN(CC)CCCNC(=O)c1ccc2c3n(nc2c1)-c1ccc(Cl)cc1CO3 | 0 | -9 | -10 | 13 | -1 | 0
CCCC(=O)N1CCC1(C)C(=O)Nc1ncc(C(=O)OC)s1 (stereo not drawn) | · | -4 | 2 | · | 3 | 1
CCOC(=O)Nc1nc(-c2ccc(F)cc2F)cs1 | 1 | 56* | -16 | -8 | -1 | 10
O=C(Cn1[nH]c(=O)c2ccccc2c1=O)OCC(=O)c1ccccc1Cl | -1 | 12 | -6 | 1 | 0 | 22
NC(=S)N/N=C/c1c(O)ccc2ccccc12 | -5 | -10 | -20 | 0 | 0 | 57*
O=C(N/N=C/c1sc(N2CCOCC2)nc1-c1ccccc1)c1cccc(S(=O)(=O)N2CCOCC2)c1 | 13 | 0 | 7 | -7 | 0 | 54*
COc1ccc(-c2ccc3c(c2)C2CC3CCN2S(=O)(=O)c2ccccc2C)cc1 (stereo not drawn) | 6 | -11 | 1 | 1 | 0 | -34
COc1ccc(CN2CC(C(=O)NCCCN3CCCC(C)C3)CC2=O)cc1 (stereo not drawn) | 1 | 0 | · | -10 | 0 | 0
NC(=O)c1ccccc1N=Cc1ccccn1 | 1 | -15 | · | -10 | 0 | 78*
SMILES | CRFR2-BP ag | SKN-1 block | H9c2 TAG inh | CRFBP-R2 block | hiPSC survival | Cardio protect
COc1ccc(NC(=O)CN(C)C(=O)CCCc2nc3ccccc3c(=O)[nH]2)cc1 | 1 | 9 | 3 | -6 | 0 | 31
COc1cccc(-c2nn3c(-c4ccco4)nnc3s2)c1 | -1 | 13 | · | -8 | 3 | 73*
Cc1c(C(=O)OCC(=O)Nc2ccc(C(N)=O)cc2)cccc1[N+](=O)[O-] | 0 | -8 | -15 | -22 | 22* | -19
CCOC(=O)CC(S(=O)(=O)c1ccccc1)S(=O)(=O)c1ccccc1 | -2 | 3 | 30 | 9 | -1 | -21
Clc1ccc(N2CCN(c3ccnc(Cl)n3)CC2)cc1 | -1 | 57* | -8 | -7 | 0 | -3
CCC/C(=N\NC(=O)C1CC1)c1ccc(Br)cc1 | -3 | 18 | -5 | -3 | 0 | -2
COc1ccc(C(=O)NC(Oc2ccccc2)C(Cl)(Cl)Cl)cc1 (stereo not drawn) | 12 | -23 | 8 | 113* | 3 | -8
COc1ccc(Oc2nccc(-c3ccc(F)cc3)c2C#N)cc1 | 1 | -16 | -117 | 8 | 0 | 1
O=C(Nc1ccc(F)cc1)c1nc(S(=O)(=O)Cc2ccccc2)ncc1Cl | -1 | -2 | · | 56* | 3 | -12
CCc1nc2ccc(C(=O)NCCCn3ccnc3)cn2c1N(C)Cc1cc2ccccc2s1 | · | 10 | 0 | · | -2 | 0
CCOc1ccc(-n2c(O)c(/C=N/NC(=O)C3COc4ccccc4O3)c3ccccc3c2=O)cc1 (stereo not drawn) | 1 | 7 | · | -12 | 1 | 56*
CC1OC(CCc2cccc(Cl)c2)Cc2[nH][nH]c(=O)c21 (stereo not drawn) | · | 11 | · | · | 2 | ·
CC1(C)CC2CC(C)(CN2C(=O)COC(=O)Cn2[nH]c(=O)c3ccccc3c2=O)C1 (stereo not drawn) | 0 | -11 | 0 | -22 | -1 | 52*
CC[C@@H](C)[C@H](CN[C@H](CNC)C(C)C)NC[C@@H](C)c1ccc(CC(C)C)cc1 | 0 | 2 | 127* | -14 | -3 | -12
COc1cc2nc(C3CCC3)nc(N3CCN(c4ccccn4)CC3)c2cc1OC | 1 | 17 | · | -4 | -2 | 60*
COc1cc(C(=O)N/N=C/c2ccc(OC(=O)c3ccccc3Cl)cc2)ccc1O | 0 | 1 | 2 | -13 | 1 | 52*
O=C(CSc1ccccc1)N(c1ccc(Br)cc1)c1nccs1 | 0 | 27 | · | 50* | 5 | -10
COc1ccc(/C=C2\SC(=S)N(C(Cc3ccccc3)C(=O)O)C2=O)cc1 (stereo not drawn) | -1 | 4 | · | 58* | -3 | -4
Cc1ccc2ncnc(Nc3cccc([N+](=O)[O-])c3)c2c1 | -3 | 38* | · | -13 | -1 | -2
COC(=O)c1ccccc1NC(=O)[C@@H]1CCC(=O)N1C1OC(=O)c2c1ccc(OC)c2OC (stereo partly drawn) | -3 | -15 | · | 15 | -1 | 0
COc1cc(NC(=O)c2ccco2)c(OC)cc1NC(=O)c1cc(OC)c(OC)c(OC)c1 | -1 | 7 | 11 | 2 | 0 | 74*
O=C(Nc1ccc2c(c1)OCO2)c1cnn2c(C(F)(F)F)cc(-c3ccco3)nc12 | 1 | 34 | 44 | -6 | 2 | 93*
Cc1ccc(C)c(CSc2nnc(-c3cccs3)n2Cc2ccco2)c1 | 0 | 7 | -9 | 50* | 0 | -8
